# In all, about 340,000 compounds went through this assay and about 8,500 (2.5%) were called active. The sample as a whole holds a higher share of actives than the screen did. Values without a mark were called inactive.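 How the source made its calls: active means melting temperature shift of at least 10% of the positive control shift, at one fixed dose; inactive means the rest.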
# System: Glutamate receptor ionotropic, NMDA 3A (GRIN3A) ligand-binding domain
# Experiment: NR3A LBD thermal stabilization by compounds – biophysical, differential scanning fluorimetry, uHTS, primary screen (AID 1259313)
# Details: at 25 µM, hits give high values, 0% = protein alone, 100% = glycine-bound protein
row,Compound,Tm shift relative to glycine control
1,CN1CCN(C(=O)c2ccc(NS(=O)(=O)c3ccccc3)cc2)CC1,-0.09%
2,C=CCn1c(C)cc(C2=NNC(=NCC)SC2)c1C,-0.92%
3,CCOC(=O)/C(C#N)=C\c1c(C)cc(C)c(COC(C)=O)c1C,-1.41%
4,COc1cc(OC)c(C(=O)NNC(=O)c2ccccc2-n2cccc2)cc1OC,-0.41%
5,Cc1sc(NC(=O)c2ccc3ncsc3c2)c(C(N)=O)c1C,28.4% (active)
6,COc1ccc(Oc2cn[nH]c2-c2ccc(OC)cc2O)cc1,17.8% (active)
7,COc1ccc(C(=O)Nc2cccc(S(C)(=O)=O)c2)cc1,4.52%
8,CC(C)CCNC(=O)CN(C(=O)Cn1nnc(-c2ccc(F)cc2)n1)C1CCCC1,-0.75%
9,Cc1ccc(-n2nc3ccc(NC(=O)/C=C/c4ccco4)cc3n2)cc1C,32.1% (active)
10,Clc1cccc(N=C2NN=C(c3ccc4c(c3)OCCO4)CS2)c1,12.7% (active)
11,Nc1ccc(Cl)c(S(=O)(=O)Nc2ccccc2Cl)c1,-2.25%
12,O=C1NC(c2ccccc2)Cc2ccncc21 (configuration not stated),0.42%
13,CCOC(=O)c1ccc(NC(=O)c2cccnc2)cc1,0.68%
14,O=C1COc2ccc(C(=O)COC(=O)c3ccccc3Cl)cc2N1,0%
15,Cc1ccc(Nc2ccccc2N)cc1,0.92%
16,O=C(NCCOc1ccccc1Cl)C(=O)Nc1ccccc1,-4.63%
17,O=C(CN1C2CCC1CC(NC(=O)C1CC1)C2)NCc1ccccc1 (configuration not stated),-0.34%
18,COc1ccc2nc(Nc3nc4cc5c(cc4s3)OCCO5)sc2c1,12.4% (active)
19,COc1ccc(CCNC(=O)C(=O)NCC2CCNCC2)cc1OC,-0.1%
20,CCc1ccc(NC(=O)Cn2nc(C)c([N+](=O)[O-])c2C)cc1,-12.5%
21,O=C(COC(=O)CCc1c[nH]c(=O)[nH]1)Nc1ccccc1Cl,1.15%

row,Compound,Tm shift relative to glycine control
1,CCn1c(O)c(N=NC(=O)c2cccc(S(=O)(=O)N3CCCCC3)c2)c2ccccc21,-34.1%
2,CCOc1cc(/C=C(\C#N)c2nc(-c3cccs3)c(NC(C)=O)s2)ccc1O,10.9% (active)
3,COC(=O)C1C(=O)NCC1c1ccc(OC)cc1 (configuration not stated),-0.83%
4,COCCCN1C(=O)c2ccc(C(=O)OCC(=O)NCc3ccccc3OC)cc2C1=O,-0.26%
5,Oc1ccc(/C=N/N(Cc2ccccc2)c2ccccc2)cc1,8.8%
6,c1ccc(-c2c[nH]c(-c3ccccc3)c2)cc1,17.4% (active)
7,COc1cc(NS(=O)(=O)c2ccc(NC(=S)NC(=O)c3ccc(Br)cc3)cc2)ncn1,-6.1%
8,O=C1NC(c2ccc(-c3ccccc3[N+](=O)[O-])o2)C(C(=O)c2ccc(Cl)cc2)C(O)(C(F)(F)F)N1 (configuration not stated),-17.2%
9,CCCOC(=O)c1ccc(N2C(=O)c3ccccc3C2=O)cc1,-1.6%
10,O=C(CNC(=O)c1ccco1)NNC(=O)c1ccc(Br)cc1,0.51%
11,Cc1ccc(Nc2nc(-c3ccc(O)cc3O)cs2)nc1,27.4% (active)
12,CC(=O)CSc1nnc(CSc2ncccn2)n1C1CCCCC1,-1.13%
13,COc1cc(C(=S)NC2CCCCC2)ccc1O,-5.68%
14,O=C(Nc1nnc(SCc2ccc(Cl)cc2Cl)s1)C1COc2ccccc2O1 (configuration not stated),15.3% (active)
15,CCOC(=O)C1CCN(C(=O)Nc2ccc(Cl)cc2)CC1,3.57%
16,Cc1cccc(NC(=O)CCN2CC(C)CC(C)C2)c1 (configuration not stated),-0.71%
17,O=C1CC(c2cccc(Cl)c2)CC(O)=C1C=Nc1ccccc1 (configuration not stated),-0.75%
18,N#CCC(=O)N/N=C/c1cn(Cc2ccc3ccccc3c2)c2ccccc12,8.21%
19,CCc1cccc(CC)c1NC(=S)NCc1ccc2[nH]c(C)cc2c1,-6.16%
20,CN(NS(=O)(=O)c1cccs1)c1ncc(C(F)(F)F)cc1Cl,-0.95%
21,Cn1cccc1C(=O)OCC(=O)c1ccc(Br)s1,14% (active)

row,Compound,Tm shift relative to glycine control
1,Cc1ccc(NC(=O)O/N=C/c2cccc([N+](=O)[O-])c2)cc1,15.8% (active)
2,C=CCC1(CC=C)CCCN1C(=O)c1cc(COc2ccc(-n3cncn3)cc2)on1,1.48%
3,COCCNC(=O)Nc1ccc2nc(-c3ccco3)c(-c3ccco3)nc2c1,-1.95%
4,Cc1ccc(NC(=O)Cn2nnc(C(=O)NCc3ccco3)c2N)c(C)c1,1.53%
5,O=C(Nc1ccc2c(c1)CCC2)c1cccc(S(=O)(=O)N2CCN(c3ccc(F)cc3)CC2)c1,2.49%
6,O=c1ccn([C@@H]2O[C@H](CNS(=O)(=O)c3cc4ccccc4s3)[C@@H](O)[C@H]2O)c(=O)[nH]1,-1.03%
7,CCOc1ccc(NC(=O)CC2C(=O)N(c3ccccc3)C(=O)N2CCOC)cc1 (configuration not stated),-0.16%
8,O=C(CN1CCOCC1)N/N=C/c1ccc(-c2ccc(Br)cc2)o1,-2.4%
9,O=C(Cc1cccc2ccccc12)NNC(=O)Nc1ccc(Cl)cc1,29.1% (active)
10,CC(CNC(=O)Cn1cnc2c(OCc3ccccc3)ncnc21)c1ccccc1 (configuration not stated),16.8% (active)
11,COc1ccc(CNC(=O)CCCn2nc(C)c([N+](=O)[O-])c2C)cc1,2.36%
12,CCOC(=O)NNc1cc(C(F)(F)F)ccn1,0%
13,Cc1ccc(-c2c3c(=O)n(C)c(=O)n(C)c3cn2-n2cnnc2)cc1,-0.82%
14,Cc1ccc2cc(C)c(N3CCN(c4ccc(F)cc4)CC3)nc2c1,1.71%
15,O=C(/C=C/NCc1ccc(F)cc1)c1ccccc1,0.09%
16,CCCN(CC1COc2ccccc2O1)C(=S)Nc1ccc(C)cc1 (configuration not stated),-4.99%
17,O=C(COC(=O)COc1ccccc1F)Nc1cccc(S(=O)(=O)N2CCCCC2)c1,-3.69%
18,O=C(NCCc1ccc(Cl)cc1Cl)c1cc([N+](=O)[O-])c[nH]c1=O,-10.1%
19,Cc1n[nH]c(=O)c2c(NC(=O)COC(=O)c3ncc(Cl)c(Cl)c3Cl)oc(C)c12,4.91%
20,Cc1ccc(NC(=O)CCN2C(=O)c3ccccc3C2=O)cc1C,-0.19%
